Reference: ChEMBL document CHEMBL4513216, “Probing the Open Global Health Chemical Diversity Library for Multistage-Active Starting Points for Next-Generation Antimalarials” (ACS Infect Dis, 2020)
In all, about 69,000 compounds went through this assay and about 8,600 (12%) showed an effect of 50% or more. The sample as a whole holds a higher share of strong results than the screen did.

test system: Plasmodium berghei; assay: Screen against P. berghei liver stage (PbLuc), transformed with Luciferase, at 10uM; type: functional, HepG2; settings: tested at 10 uM

| SMILES | INHIBITION |
| --- | --- |
| CNCC(=O)N1CCC(c2cccc(Oc3ccccc3)n2)CC1 | 29.5% |
| COCCCNC(=O)Cc1cc(-c2ccc(Cl)cc2)on1 | 53.7% |
| CC(=O)NCCc1cc(N2CCN(C(C)=O)CC2)nc(C2CC2)n1 | 43.8% |
| Cc1ccnc(OC[C@]23COC[C@H]2CN(C(=O)c2ccnn2C)C3)n1 | 43.1% |
| CN(C)C(=O)Cn1c(C2CC2)c(CN2CCOCC2)c2cccnc21 | -13.2% |
| CCN(C)C[C@@H]1CN(S(=O)(=O)c2ccc(C#N)cc2)C[C@@H]1CO | 58.6% |
| Cn1ccnc1CN1CCC2(CCC(=O)N2CCN2CCCC2)CC1 | 35.2% |
| CS(=O)(=O)NCCC1CCCCN1C(=O)NCCc1ccccn1 (stereo not given) | -25.6% |
| CNc1cc(-c2ccncc2)ncn1 | 24.8% |
| Cc1nc(C)n(CC2CCCN(c3ncnc4ccsc34)C2)n1 (stereo not given) | 83.1% |
| N#CC1(NC(=O)c2ccc(-c3nc(C4CC4)n[nH]3)cc2)CCC1 | 28.8% |
| CC(CCN(C)C)NC(=O)N1CCSC(C)(C)C1 (stereo not given) | 60.3% |
| Cn1cccc1C(=O)N1CCC2(CC1)COC(COc1ccccn1)C2 (stereo not given) | -8.19% |
| CC(=O)N1CCC(Nc2ccc(Br)cc2C#N)C1 (stereo not given) | 7.39% |
| c1cnc(N2CC[C@@H]3CN(Cc4ccncc4)CCO[C@@H]3C2)nc1 | -33% |
| Cn1ccnc1-c1cccc(NC(=O)NCCCO)c1 | 10% |
| CCCn1cc(-c2ccnc(NC3CCCc4ccccc43)n2)c(C)n1 (stereo not given) | 72.3% |
| c1csc(CN2CCCn3cnc(COCC4CC4)c3C2)n1 | 37.8% |
| Cc1ccc2nnc(C(=O)NCC3CCCC3)nc2c1 | -4.01% |
| O=C1COC2(CCN(Cc3cccs3)CC2)CN1c1ccsc1 | 21.1% |
| CN(C)C(=O)Cc1ccc(NC(=O)c2cn(C)nn2)cc1 | 20% |
| CCCc1nc(CN2CCCCC2Cn2cncn2)cs1 (stereo not given) | 30.6% |
| COCCN1CCCC1(C)c1nc(C)cc(N)n1 (stereo not given) | -3.94% |
| CCOCCN1CCN(CCc2ccc3c(c2)CCO3)CC1 | 67.6% |
| Cc1cccc(C(C)CNC(=O)N2CCC3(C2)OCCO3)c1 (stereo not given) | 52.6% |
| O=C(Nc1cccc(C(F)(F)F)c1)N1CCN(CCn2ccnc2)CC1 | 60.2% |
| O=C(CNC(=O)c1ccoc1)NCCOc1ccc2c(c1)CCC2 | -112% |
| Cc1nc(C)n(CC2CCCN(c3ncnc4[nH]ccc34)C2)n1 (stereo not given) | 5.13% |
| Cc1nc(CN(Cc2cccs2)C2CCS(=O)(=O)C2)oc1C (stereo not given) | 19.5% |
| CCc1nc(Cn2nc(COC)oc2=O)cs1 | 49.9% |
